The values that follow come from PubChem BioAssay (EPA / NIEHS).

Activity calls are given as the source filed them. Rule for the calls: active = hit-call score of the fitted dose curve at least 0.9, where 1 is the maximum; inactive = score below 0.9.

Assay [1] can be described thus: ATG_DR4_LXR_CIS: Attagene CIS-FACTORIAL HepG2 Assay for human Liver X Receptor (LXR), DR4 submotif (AID 2282929). The conditions noted are these: HepG2 Attagene DR4 cis-reporter, mRNA transcription; actives raise or lower the signal. Put shortly: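 HepG2 cells were transiently transfected with multiple cis-regulated reporter units and dosed for 24 hours. The DR4 reporter mRNA was quantified by RT-PCR, 6-FAM labelling and capillary electrophoresis. Bidirectional fits used DMSO as baseline.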

Assay [2] addresses Aryl hydrocarbon receptor (Homo sapiens) (UniProt P35869). Put plainly: ATG_Ahr_CIS: Attagene CIS-FACTORIAL HepG2 Assay for human Aryl Hydrocarbon Receptor (Ahr) (AID 2282930). Particulars: HepG2 AhR cis-factorial reporter transcription; actives raise or lower the signal. A digest of the protocol:
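Transient MRTU transfection of HepG2 → 24 h compound exposure → total RNA, oligo(dT) RT → PCR, 6-FAM extension, HpaI cut → CE fluorescence. DMSO = baseline; bidirectional curve fit.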

A short description of assay [3]: ATG_AP_1_CIS: Attagene CIS-FACTORIAL HepG2 Assay for human Activator Protein 1 (AP-1) (AID 2282931). The conditions noted are these: HepG2 Attagene cis-factorial AP-1 reporter mRNA; actives raise or lower the signal. Put shortly: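 HepG2 cells transiently transfected with cis-element-driven reporter transcription units, dosed for 24 hours. Reporter mRNA measured by RT-PCR, 6-FAM labelling, HpaI digestion and capillary electrophoresis. Bidirectional fitting against DMSO baseline.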

A short description of assay [4]: ATG_AP_2_CIS: Attagene CIS-FACTORIAL HepG2 Assay for human Activator Protein 2 (AP-2) (AID 2282932). The conditions noted are these: HepG2 AP-2 cis-reporter, Attagene transcription factor profiling; actives raise or lower the signal. A digest of the protocol:
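Endogenous transcription factor activity is reported through transfected multiplex reporter constructs in HepG2, after 24 h of compound exposure. Transcripts were quantified by RT-PCR and capillary electrophoresis of fluorescent fragments. Bidirectional fit against DMSO.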

Assay [5] in a line: ATG_BRE_CIS: Attagene CIS-FACTORIAL HepG2 Assay for human Bone Morphogenetic Protein (BMP) Response Element (BRE) (AID 2282933). The conditions noted are these: HepG2 BMP response element reporter, Attagene transcription factor profiling; actives raise or lower the signal. A digest of the protocol: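 A HepG2 multiplex reporter system measured inducible reporter mRNA 24 h post-dosing. Detection: RT-PCR, 6-FAM primer extension, HpaI digestion, capillary electrophoresis. Activity fitted bidirectionally relative to DMSO.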

In assay [6] the target is Retinoic acid receptor alpha (Homo sapiens) (UniProt P10276). Nature of the assay: ATG_DR5_RAR_CIS: Attagene CIS-FACTORIAL HepG2 Assay for human Retinoic Acid Receptor Alpha (RARE), DR5 submotif (AID 2282934). Particulars: HepG2 Attagene cis-factorial RARE DR5 reporter, mRNA; actives raise or lower the signal. A digest of the protocol: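 Transient MRTU transfection of HepG2; 24 h compound treatment; TriZol RNA, oligo(dT) RT, PCR, FAM labelling, capillary electrophoresis. Bidirectional fit vs DMSO. Endogenous TF activity at DR5 RARE.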
Chain of Retinoic acid receptor alpha (Homo sapiens) (P10276 whole entry, looked up): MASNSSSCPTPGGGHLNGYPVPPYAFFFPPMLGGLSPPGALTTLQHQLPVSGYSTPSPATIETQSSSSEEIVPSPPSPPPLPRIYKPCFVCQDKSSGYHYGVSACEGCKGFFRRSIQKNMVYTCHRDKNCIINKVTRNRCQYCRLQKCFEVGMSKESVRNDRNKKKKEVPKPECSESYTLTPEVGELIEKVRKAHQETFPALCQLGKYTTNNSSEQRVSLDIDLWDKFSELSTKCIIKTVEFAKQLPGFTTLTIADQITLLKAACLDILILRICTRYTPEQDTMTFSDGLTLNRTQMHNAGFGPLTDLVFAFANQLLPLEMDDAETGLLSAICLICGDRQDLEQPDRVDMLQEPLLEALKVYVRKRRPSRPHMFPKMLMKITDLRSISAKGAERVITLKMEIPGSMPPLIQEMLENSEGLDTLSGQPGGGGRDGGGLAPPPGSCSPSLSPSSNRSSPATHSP

The target in assay [7] is Transcription factor E2F1 (Homo sapiens) (UniProt Q01094). Put plainly: ATG_E2F_CIS: Attagene CIS-FACTORIAL HepG2 Assay for human E2F Transcription Factor 1 (AID 2282935). Particulars: HepG2 Attagene cis-reporter, E2F reporter RNA transcripts; actives raise or lower the signal. Put shortly:
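Gain or loss of reporter transcript, fitted against DMSO, reflects E2F1-driven transcription. Transiently transfected HepG2 dosed 24 h before RNA isolation. Quantified by fluorescent RT-PCR products separated by capillary electrophoresis.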

Assay [8] is described as follows: ATG_E_Box_CIS: Attagene CIS-FACTORIAL HepG2 Assay for human Enhancer Box (E-box) (AID 2282936). The conditions noted are these: HepG2 E-box cis-reporter transcription, actives raise or lower the signal. Put shortly: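 E-box-driven reporter transcripts measured in transiently transfected HepG2 after 24 h exposure: RNA reverse-transcribed, PCR-amplified, fluorescently labelled, digested and resolved by capillary electrophoresis. Gain or loss relative to DMSO.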

Assay [9] is described as follows: ATG_EGR_CIS: Attagene CIS-FACTORIAL HepG2 Assay for human Early Growth Response 1 (EGR1) (AID 2282938). The conditions noted are these: HepG2 Attagene CIS-FACTORIAL EGR reporter mRNA; actives raise or lower the signal. A digest of the protocol:
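HepG2 cells transiently transfected with cis-element-driven multiplexed reporter units, dosed for 24 h. EGR1-element reporter mRNA quantified by RT-PCR, 6-FAM labelling, HpaI digestion and capillary electrophoresis; bidirectional fit versus DMSO.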

The nature of assay [10]: ATG_M_19_CIS: Attagene CIS-FACTORIAL HepG2 Assay for M19 Transcription Factor (Internal Marker) (AID 2282939). Particulars: HepG2 Attagene CIS-FACTORIAL M19 internal marker reporter; actives raise or lower the signal. Put shortly: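 Chemical-treated HepG2 (24 h) with MRTU constructs; reporter transcripts detected by fluorescent RT-PCR fragment analysis on capillary electrophoresis. Internal background marker, DMSO as baseline.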

Assay [11] is described as follows: ATG_ERE_CIS: Attagene CIS-FACTORIAL HepG2 Assay for Estrogen Response Element (ERE) (AID 2282940). The conditions noted are these: HepG2 ERE cis-reporter, Attagene RNA transcript; actives raise or lower the signal. Put shortly:
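Human liver cells (HepG2) bearing transiently transfected, promoter-regulated reporter units were exposed 24 h. Reporter mRNA induction was detected by capillary electrophoresis of labelled RT-PCR products and fitted bidirectionally to DMSO.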

A short description of assay [12]: ATG_Ets_CIS: Attagene CIS-FACTORIAL HepG2 Assay for human Erythroblast Transformation Specific (ETS) (AID 2282941). Particulars: HepG2 ETS cis-reporter transcription, actives raise or lower the signal. Put shortly: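 RT-PCR/capillary electrophoresis fluorescence read-out of reporter mRNA; HepG2 transient multi-reporter transfection; 24 h compound exposure; gain or loss of signal fitted bidirectionally relative to DMSO.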

Assay [13] has as its target Hepatocyte nuclear factor 3-beta (Homo sapiens) (UniProt Q9Y261). Put plainly: ATG_FoxA2_CIS: Attagene CIS-FACTORIAL HepG2 Assay for human Forkhead box A2 (FOXA2) (AID 2282942). The conditions noted are these: HepG2 cis-reporter transcription factor activity, 24 h; actives raise or lower the signal. Put shortly:
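HepG2 transiently transfected with a multiplexed cis-promoter reporter library read endogenous FOXA2 activity. After 24 h compound exposure, reporter mRNA was quantified by RT-PCR, HpaI digestion and capillary electrophoresis. Bidirectional fit against DMSO.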

The nature of assay [14]: ATG_FoxO_CIS: Attagene CIS-FACTORIAL HepG2 Assay for human Forkhead box O (FoxO) (AID 2282943). Particulars: HepG2 Attagene cis-reporter, FoxO element, mRNA; actives raise or lower the signal. Put shortly: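 HepG2, transient MRTU transfection (cis element, endogenous TFs). Dose 24 h. TriZol RNA → oligo(dT) RT → PCR → 6-FAM primer extension → HpaI cut → CE. Gain/loss vs DMSO.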

Assay [15] in a line: ATG_GATA_CIS: Attagene CIS-FACTORIAL HepG2 Assay for human GATA Binding Protein (AID 2282944). Particulars: HepG2 GATA cis-element reporter, Attagene multiplex mRNA; actives raise or lower the signal. Put shortly:
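Transfected cis-reporter HepG2 cells were treated with chemicals for 24 hours. Total RNA was then converted to cDNA, amplified with reporter-specific primers and analysed by fluorescent capillary electrophoresis, using DMSO-treated wells as baseline.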

Assay [16] is described as follows: ATG_GLI_CIS: Attagene CIS-FACTORIAL HepG2 Assay for human Zinc Finger Protein GLI1 (AID 2282945). Particulars: HepG2, Attagene cis-factorial reporter mRNA, GLI element; actives raise or lower the signal. Put shortly:
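Bidirectional curve fits relative to DMSO, using reporter mRNA levels from RT-PCR plus capillary electrophoresis. Cells were HepG2 transiently carrying cis-regulated reporter constructs, harvested 24 h after dosing.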

A short description of assay [17]: ATG_GRE_CIS: Attagene CIS-FACTORIAL HepG2 Assay for human Glucocorticoid Response Elements (GRE) (AID 2282947). The conditions noted are these: HepG2 GRE cis-reporter, Attagene multiplex mRNA; actives raise or lower the signal. Put shortly:
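Reporter transcripts read by RT-PCR with capillary electrophoresis fluorescence after a 24 h chemical exposure of HepG2 cells transiently transfected with multiple cis-element reporter units. Gain or loss fitted against DMSO.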

The nature of assay [18]: ATG_ISRE_CIS: Attagene CIS-FACTORIAL HepG2 Assay for human Interferon Regulatory Factor 1 (IRF1) binding to an Interferon-Stimulated Response Element (ISRE) (AID 2282948). Particulars: HepG2 ISRE cis-reporter (Attagene), mRNA transcription readout; actives raise or lower the signal. A digest of the protocol:
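Read-out: fluorescent RT-PCR products resolved by capillary electrophoresis, reporting endogenous transcription factor activity via ISRE-driven reporter mRNA in transfected HepG2 cells dosed for 24 h; gain or loss fitted relative to DMSO.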

Assay [19] is described as follows: ATG_M_61_CIS: Attagene CIS-FACTORIAL HepG2 Assay for M61 Transcription Factor (Internal Marker) (AID 2282937). The conditions noted are these: HepG2 Attagene CIS-FACTORIAL M61 internal marker reporter; actives raise or lower the signal. Put shortly: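 HepG2 cells transiently transfected with multiplexed cis-promoter reporter units reporting endogenous transcription factor activity, measured 24 h after dosing. Reporter mRNA quantified by RT-PCR and capillary electrophoresis; bidirectional fit against DMSO baseline.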

The target of assay [20] is Bile acid receptor (Homo sapiens) (UniProt Q96RI1). Nature of the assay: ATG_IR1_CIS: Attagene CIS-FACTORIAL HepG2 Assay for human Nuclear Receptor Subfamily 1 Group H Member 4 (NR1H4), IR1 submotif (AID 2282946). The conditions noted are these: IR1 reporter transcription, actives raise or lower the signal. A digest of the protocol:
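HepG2 cells transiently transfected with multiplexed cis-element reporter units read endogenous transcription factor activity. After 24 h compound exposure, reporter mRNA was quantified by RT-PCR, fluorescent labelling, HpaI digestion and capillary electrophoresis; bidirectional fitting versus DMSO baseline.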

As a reminder, the AC50 is the midpoint of the concentration-response curve, whichever way the signal moves.

Chain of Aryl hydrocarbon receptor (Homo sapiens) (P35869 whole entry, looked up): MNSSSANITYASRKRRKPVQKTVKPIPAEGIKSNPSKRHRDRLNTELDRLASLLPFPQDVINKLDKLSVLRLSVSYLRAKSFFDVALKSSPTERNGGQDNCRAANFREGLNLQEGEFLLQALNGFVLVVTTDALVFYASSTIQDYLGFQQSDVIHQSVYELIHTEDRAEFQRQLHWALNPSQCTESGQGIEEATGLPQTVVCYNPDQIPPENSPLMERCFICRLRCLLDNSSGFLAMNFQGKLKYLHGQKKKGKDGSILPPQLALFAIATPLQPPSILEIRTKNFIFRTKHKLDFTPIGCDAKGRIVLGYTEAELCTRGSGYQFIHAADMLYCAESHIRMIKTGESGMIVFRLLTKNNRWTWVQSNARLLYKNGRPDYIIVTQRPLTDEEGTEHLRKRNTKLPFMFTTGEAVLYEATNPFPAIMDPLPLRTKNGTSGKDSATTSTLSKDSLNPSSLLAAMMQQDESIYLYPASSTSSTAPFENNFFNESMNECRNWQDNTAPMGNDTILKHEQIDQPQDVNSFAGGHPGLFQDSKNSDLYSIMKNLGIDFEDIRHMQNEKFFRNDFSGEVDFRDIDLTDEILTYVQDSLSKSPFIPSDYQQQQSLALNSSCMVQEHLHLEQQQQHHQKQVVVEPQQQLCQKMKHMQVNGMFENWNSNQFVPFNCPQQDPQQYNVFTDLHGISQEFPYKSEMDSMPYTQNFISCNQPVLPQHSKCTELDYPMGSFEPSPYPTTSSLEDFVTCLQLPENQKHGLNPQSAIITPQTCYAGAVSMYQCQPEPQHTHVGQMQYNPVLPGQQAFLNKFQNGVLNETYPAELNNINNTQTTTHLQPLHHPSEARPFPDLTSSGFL
Chain of Hepatocyte nuclear factor 3-beta (Homo sapiens) (Q9Y261 whole entry, looked up): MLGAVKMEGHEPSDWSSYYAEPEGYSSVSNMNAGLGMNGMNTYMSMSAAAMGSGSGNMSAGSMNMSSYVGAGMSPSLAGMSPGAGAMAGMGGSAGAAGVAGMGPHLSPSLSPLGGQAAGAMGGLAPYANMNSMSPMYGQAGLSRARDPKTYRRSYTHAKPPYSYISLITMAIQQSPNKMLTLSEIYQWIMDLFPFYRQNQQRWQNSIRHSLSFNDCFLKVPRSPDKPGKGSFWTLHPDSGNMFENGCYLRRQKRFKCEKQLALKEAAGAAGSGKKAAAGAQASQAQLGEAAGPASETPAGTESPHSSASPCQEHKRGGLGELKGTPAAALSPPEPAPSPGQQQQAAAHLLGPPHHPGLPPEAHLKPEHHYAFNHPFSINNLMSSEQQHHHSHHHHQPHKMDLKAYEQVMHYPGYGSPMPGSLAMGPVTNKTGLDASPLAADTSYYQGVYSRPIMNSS
Chain of Transcription factor E2F1 (Homo sapiens) (Q01094 whole entry, looked up): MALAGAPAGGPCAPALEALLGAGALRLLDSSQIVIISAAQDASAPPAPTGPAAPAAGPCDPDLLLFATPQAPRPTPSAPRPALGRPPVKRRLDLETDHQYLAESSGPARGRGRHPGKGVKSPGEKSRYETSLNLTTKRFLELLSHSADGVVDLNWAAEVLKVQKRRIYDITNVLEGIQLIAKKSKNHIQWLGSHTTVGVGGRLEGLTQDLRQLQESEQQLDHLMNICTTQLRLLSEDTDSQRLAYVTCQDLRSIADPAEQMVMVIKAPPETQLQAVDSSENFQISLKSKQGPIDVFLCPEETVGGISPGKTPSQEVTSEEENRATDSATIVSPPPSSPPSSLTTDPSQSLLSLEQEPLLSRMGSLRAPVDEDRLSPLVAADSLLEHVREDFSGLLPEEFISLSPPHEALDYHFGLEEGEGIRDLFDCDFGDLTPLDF
Chain of Bile acid receptor (Homo sapiens) (Q96RI1 whole entry, looked up): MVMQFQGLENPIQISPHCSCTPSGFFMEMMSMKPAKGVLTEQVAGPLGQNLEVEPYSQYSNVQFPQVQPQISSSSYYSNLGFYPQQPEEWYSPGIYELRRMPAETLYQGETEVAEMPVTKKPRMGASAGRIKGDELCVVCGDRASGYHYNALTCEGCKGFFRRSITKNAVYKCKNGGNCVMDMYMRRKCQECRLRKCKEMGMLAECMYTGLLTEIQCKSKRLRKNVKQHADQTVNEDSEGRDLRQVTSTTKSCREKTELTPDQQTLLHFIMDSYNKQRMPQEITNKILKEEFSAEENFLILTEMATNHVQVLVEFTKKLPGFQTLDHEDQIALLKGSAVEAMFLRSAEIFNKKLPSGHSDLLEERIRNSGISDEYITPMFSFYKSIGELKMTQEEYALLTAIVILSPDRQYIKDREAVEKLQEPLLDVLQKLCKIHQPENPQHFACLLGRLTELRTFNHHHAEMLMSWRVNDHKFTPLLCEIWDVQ

Regarding `Cc1cccc(N=Nc2ccc(N(C)C)cc2)c1`, the outcome in [1], in [3], in assay [4], in [5], in [6] and in [7] was inactive. In addition, the outcome in assay [8], in [9], in assay [10], in assay [11], in assay [12] and in [13] was inactive. Further, the outcome in [14], in assay [15], in [16], in [17] and in [18] was inactive. Further, in assay [2], the AC50 is 8.37 µM (active).

For the compound `OCCCCO`, the compound was classed as inactive in [1], in [2], in [3], in assay [4], in assay [5] and in assay [6]. In addition, the compound was classed as inactive in assay [7], in assay [8], in assay [19], in assay [13], in assay [14] and in assay [15]. In addition, the outcome in assay [16], in assay [20] and in assay [18] was inactive.

Take `C=CC(=O)OCC(COC(=O)C=C)(COC(=O)C=C)COC(=O)C=C`: the half-maximal activity concentration (AC50) in assay [1] is 3.12 µM (active); in [3], 33.4 µM (active); in assay [4], 33.4 µM (active); in [8], 7.14 µM (active); in assay [12] it was 33.4 µM (active); in assay [14] it was 8.71 µM (active). The AC50 is 12.2 µM (active) in [20] and 5.34 µM (active) in assay [18]. In addition, the result in assay [2], in assay [5], in assay [6], in [7], in assay [19] and in [10] was inactive. Moreover, the compound was classed as inactive in [11], in [13], in assay [15], in assay [16] and in [17].

In the case of `Cc1cc(C(F)(C(F)(F)F)C(F)(F)F)ccc1NC(=O)c1cccc(I)c1C(=O)NC(C)(C)CS(C)(=O)=O`, the compound was classed as inactive in assay [1], in assay [2], in [3], in [4], in assay [5] and in assay [6]. The compound was classed as inactive in assay [7], in assay [8], in assay [19], in assay [10], in assay [12] and in [14]. For the same compound, the outcome in assay [15], in assay [16], in assay [20], in assay [17] and in assay [18] was inactive.
